# From PubChem BioAssay
# An excerpt weighted towards active compounds, which were near 1.2% of everything screened.
# RGS16-Gao: RGS16-Galphao interaction regulator (human); 220,000 compounds, 0.38% hits; bead-based flow cytometry RGS16-Galphao binding, fluorescence; actives lie on both sides; binding response (% of control), % at 10 µM; O15492+P09471;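 also: Galphao activated by GDP with aluminum fluoride before binding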
# RGS7-Gao: modulates binding of RGS7 to human Galphao; P09471; Multiplexed bead flow cytometry; actives lie on both sides; binding response (% of control), % at 10 µM; 220,000 compounds, 0.35% hits; AID 1439; in the data active = binding response below about 49% or above about 150%; inconclusive = no clear call, values can overlap the other calls; inactive = in between;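 also: fluorescent Galphao held in activated GDP-AlF4 state binding bead-coupled RGS7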
# Target sequence (P09471 whole entry, looked up): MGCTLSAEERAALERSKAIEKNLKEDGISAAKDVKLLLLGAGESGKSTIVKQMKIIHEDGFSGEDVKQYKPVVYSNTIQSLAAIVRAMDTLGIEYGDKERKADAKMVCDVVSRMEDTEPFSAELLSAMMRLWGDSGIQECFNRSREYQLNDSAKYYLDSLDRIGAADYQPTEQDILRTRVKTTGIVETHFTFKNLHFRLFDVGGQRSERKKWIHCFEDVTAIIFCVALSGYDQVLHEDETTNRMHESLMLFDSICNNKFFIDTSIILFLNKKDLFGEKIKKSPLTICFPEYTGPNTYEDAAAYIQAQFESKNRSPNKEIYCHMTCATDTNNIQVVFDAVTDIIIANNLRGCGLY
# GSH fluor: compound fluoresces at 488/530 nm on GSH beads; 190,000 compounds, 0.25% hits; GSH beads flow cytometry, compound fluorescence 488/530 nm; hits give high values; fluorescence (KMESF) at 10 µM; AID 1776; in the data active = fluorescence above about 89;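 also: glutathione beads carrying GST-tagged Bcl family fusion proteins plus one bare bead set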
# RGS4-Gao reg: human RGS4-Galphao interaction regulation; 220,000 compounds, 0.33% hits; Multiplexed bead flow cytometry, RGS4-Galphao binding; actives lie on both sides; P09471; binding response (% of control), % at 10 µM; in the data active = binding response below about 49% or above about 150%; inactive = in between;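 also: fluorescent Galphao activated with aluminum fluoride binding bead-coupled RGS4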
# Avidin fluor: compound fluoresces at 488/530 nm on avidin beads. compound fluorescence 488/530 nm, flow cytometry; hits give high values. fluorescence (KMESF) at 10 µM. 220,000 compounds, 0.38% hits; in the data active = fluorescence above about 47
# RGS8-Gao reg: human RGS8-Galphao interaction regulation; response (percent of control binding), % at 10 µM; P09471; multiplexed bead flow cytometry, RGS8-Galphao binding; actives lie on both sides; 220,000 compounds, 0.34% hits; in the data active = response below about 60% or above about 140%; inactive = in between;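 also: Galphao activated as the GDP aluminium fluoride complex binding bead-coupled RGS8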
# RGS4-Gao HTS: modulates binding between human RGS4 and Galphao; RGS4–Galpha-o binding response, % at 10 µM; shares compounds with RGS16-Gao; 1,600 compounds, 99% hits; multiplexed bead flow cytometry, RGS–Galpha-o binding;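 also: fluorescently labeled Galpha-o bound to GDP with aluminium fluoride binding biotinylated RGS beads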
# Biotin-avidin: interferes with biotinylated probe binding to avidin beads | shares compounds with RGS16-Gao | streptavidin beads, fluorescein-biotin binding, flow cytometry | inhibition, % at 10 µM | 1,700 tested, under 10 active | AID 1783;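 active = inhibition above 50%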;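 also: median green fluorescence of gated singlet beads compared with DMSO control wells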
# RGS8-Gao single: confirmation of regulators of human RGS8-Galphao interaction. shares compounds with RGS16-Gao. bead-based flow cytometry RGS8-Galphao binding, fluorescence; actives lie on both sides. binding response (% of control), % at 10 µM. 1,700 compounds, 3% hits. AID 1836; in the data active = binding response below about 72% or above about 130%; inactive = in between;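 also: Galphao activated as GDP AlF4 complex before binding bead RGS8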
# RGS7-Gao single: RGS7-Galphao interaction regulation, single point confirmation; shares compounds with RGS16-Gao; bead-based flow cytometry RGS7-Galphao binding; actives lie on both sides; response (percent of control binding), % at 10 µM; 1,700 compounds, 7.8% hits; in the data active = response below about 75% or above about 130%; inactive = in between;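 also: fluorescent Galphao activated with GDP and aluminum fluoride binding bead-coupled RGS7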
# RGS16-Gao conf: RGS16-Galphao interaction regulation, single point confirmation | shares compounds with RGS16-Gao | bead-based flow cytometry, RGS16-Galphao binding; actives lie on both sides | response (% of control binding), % at 10 µM | 1,700 compounds, 4% hits; in the data active = response below about 74% or above about 130%; inactive = in between;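 also: Galphao activated as the GDP aluminium fluoride complex binding bead-coupled RGS16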
# RGS4-Gao single: confirmation of regulators of human RGS4-Galphao interaction; shares compounds with RGS16-Gao; RGS4-Galphao binding, multiplexed bead flow cytometry; actives lie on both sides; binding response (% of control), % at 10 µM; 1,700 compounds, 4% hits; in the data active = binding response below about 74% or above about 130%; inactive = in between
# RGS19-Gao conf: confirmation of regulators of human RGS19-Galphao interaction; shares compounds with RGS16-Gao; bead-based flow cytometry RGS19-Galphao binding; actives lie on both sides; response (percent of control binding), % at 10 µM; 1,700 compounds, 5% hits; in the data active = response below about 50% or above about 160%; inactive = in between
# Target sequence (P09471 whole entry, looked up): as above
# Target sequence (P49795 whole entry, looked up): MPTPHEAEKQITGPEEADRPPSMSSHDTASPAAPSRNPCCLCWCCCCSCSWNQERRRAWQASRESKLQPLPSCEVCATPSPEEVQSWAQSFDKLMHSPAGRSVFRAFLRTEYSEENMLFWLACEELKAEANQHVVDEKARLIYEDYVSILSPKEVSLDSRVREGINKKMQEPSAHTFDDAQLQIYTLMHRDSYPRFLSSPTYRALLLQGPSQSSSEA
# A number is an active result; 0 = inactive; ? = inconclusive; - = no result shown; [ ] = another dose, or the depositor's remark. Unless noted, no rule for the calls is given here.
SMILES,RGS16-Gao,RGS7-Gao,GSH fluor,RGS4-Gao reg,Avidin fluor,RGS8-Gao reg,Biotin-avidin,RGS8-Gao single,RGS7-Gao single,RGS16-Gao conf,RGS4-Gao single,RGS19-Gao conf,others
N#C/C(=C1\CCCN1)c1nc2ccccc2c(=O)[nH]1,0,0,0,0,0,0,-,-,-,-,-,-,
CCOC(=O)c1ccc(NC(=O)C2(c3ccccc3)CCCC2)cc1,0,0,0,0,0,144[activator],-,-,-,-,-,-,RGS4-Gao HTS=131
O=C(COc1ccc2ccccc2c1)NCCc1ccc2c(c1)OCCO2,113.3[activator],0,0,31.4,0,106.0[activator],0,0,0,0,0,0,
Cc1ccc(-n2c(CCc3nc4ccccc4[nH]3)n[nH]c2=S)cc1,0,0,0,0,0,0,-,-,-,-,-,-,
C=CCc1ccccc1OCC(O)CNC(=O)c1ccccc1C(=O)O (stereo unspecified),0,?,-,0,0,0,-,-,-,-,-,-,
CCC(=O)N1CCc2cc(S(=O)(=O)NC(Cc3ccccc3)C(=O)NC3CCCCC3)ccc21 (stereo unspecified),0,0,0,0,0,0,-,-,-,-,-,-,
Cc1c(-c2ccccc2)oc2c(C(=O)N3CCN(c4ccccc4F)CC3)cccc2c1=O,0,0,0,0,0,0,-,-,-,-,-,-,
CCOc1ccc(S(=O)(=O)N/N=C(\C)Cc2ccc(OC)cc2)cc1,0,?,0,0,0,0,-,-,-,-,-,-,
COc1ccc(-n2nc(C)c3sc(C)nc3c2=O)cc1,0,?,-,0,0,0,-,-,-,-,-,-,
CN1CCC(NC(=O)c2ccncc2)CC1,0,?,0,0,0,0,-,-,-,-,-,-,
CC1CCCCN1C(=O)Cn1cc(/C=C2/C(=O)Nc3ccccc32)c2ccccc21 (stereo unspecified),0,44.0,0,49.6,0,55.3,0,0,0,0,0,0,
CCN1/C(=C/C(C)=C/c2sc3ccccc3[n+]2CC)Sc2ccccc21,0,0,0,0,0,53,0,0,0,0,0,0,RGS4-Gao HTS=57
CC(=O)c1cccc(NC(=O)c2nc(-c3ccccc3)oc2C)c1,0,0,0,0,0,0,-,-,-,-,-,-,
Cc1c(-c2n[nH]c(=S)n2-c2ccc(Br)cc2)nnn1-c1ccc(Cl)cc1,0,-,0,0,-,0,0,0,0,0,0,0,
Fc1ccc(Cn2nnnc2C(c2ccc(Cl)cc2)N2CCSCC2)cc1 (stereo unspecified),0,0,0,0,0,0,-,-,-,-,-,-,
Cc1ccc(-n2c(Cn3c(C)nc4ccccc43)n[nH]c2=S)cc1,-1.4,0,0,0,0,0,0,0,0,0,0,0,RGS4-Gao HTS=86
Cc1ccc(C(Sc2ccccc2)C(Cn2cncn2)C(=O)c2ccccc2)cc1 (stereo unspecified),0,0,0,0,0,0,-,-,-,-,-,-,
Cc1nc(NCCc2ccccc2)c(C#N)c(C)c1[N+](=O)[O-],0,0,0,0,0,0,-,-,-,-,-,-,
COc1ccccc1-c1nnc(Sc2nc([N+](=O)[O-])nn2C)o1,0,0,0,0,0,0,-,-,-,-,-,-,
Cn1c(N2CCCC2)nc2c1c(=O)n(Cc1ccc(Cl)cc1)c(=O)n2C,-,-,0,-,-,-,0,0,0,0,0,0,
O=C(O)COc1ccc(/C=N/NC(=O)C2CCCN2S(=O)(=O)c2ccc(Cl)cc2)cc1 (stereo unspecified),0,0,0,0,0,0,-,-,-,-,-,-,
COC(=O)c1ccc(SCC(=O)NC2CCCCC2)c([N+](=O)[O-])c1,0,0,0,0,0,0,-,-,-,-,-,-,
COc1cccc(-c2cnc(NCc3cc(Cl)ccc3O)n2C)c1,0,159.9[activator],0,0,55,0,-,-,-,-,-,-,RGS4-Gao HTS=116.8
COc1cc(/C=N/Nc2nc3ccccc3s2)cc([N+](=O)[O-])c1O,-,-,-,-,-,-,0,0,0,0,0,0,
O=C(CCCCn1c(=O)c2ccccc2n(Cc2ccccc2)c1=O)NC1CCN(Cc2ccccc2)CC1,0,0,0,0,0,0,-,-,-,-,-,-,
SMILES,RGS16-Gao,RGS7-Gao,GSH fluor,RGS4-Gao reg,Avidin fluor,RGS8-Gao reg,Biotin-avidin,RGS8-Gao single,RGS7-Gao single,RGS16-Gao conf,RGS4-Gao single,RGS19-Gao conf,others
Nc1cccc(CCc2nc3cc4ccccc4cc3[nH]2)c1,8.6,0,0,0,0,0,0,0,0,0,0,0,RGS4-Gao HTS=89
CN(C)C(=O)CSc1nnc(-c2ccc(F)cc2)c2ccccc12,0,?,-,27.9,0,50.9,0,0,0,0,0,0,
CCC(=O)Nc1ccc(C(=O)N/N=C/c2cc(Br)c(OC)cc2OC)cc1,0,0,0,0,0,0,-,-,-,-,-,-,
COc1ccc(-c2cc(C(F)(F)F)c(C#N)c(SCC(=O)Nc3ccccc3C#N)n2)cc1,0,152.6[activator],0,256.5[activator],49,0,0,0,0,0,0,0,
Cc1n[nH]c(=S)n1/N=C/c1ccccc1OCc1ccc(Cl)cc1Cl,15,0,0,0,0,0,0,0,0,0,0,0,RGS4-Gao HTS=92
COc1ccc(-n2c(SCC(N)=O)nnc2-c2cccnc2)cc1,-,0,0,0,-,-,0,0,0,0,0,0,
Cc1cc(NC(=O)c2ccccc2)nc(C)n1,0,?,-,174[activator],0,150[activator],0,0,0,0,0,0,
Cc1ccc(C(=O)NCCCn2ccnc2)cc1[N+](=O)[O-],0,0,0,0,0,0,-,-,-,-,-,-,
Nc1nc(N2CCN(C(c3ccccc3)c3ccccc3)CC2)n[nH]1,0,39,0,0,0,57,0,0,0,0,0,0,RGS4-Gao HTS=82
CCCC(=O)NCCCCNC(=O)CCC,0,0,0,0,0,0,-,-,-,-,-,-,
Cc1cc(OC(=O)c2ccc(S(=O)(=O)N3CCCCC3)cc2)c([N+](=O)[O-])c(=O)[nH]1,0,0,0,0,0,0,-,-,-,-,-,-,
CCOC(=O)C1CCN(C(=O)CSc2ccc(Cl)cc2)CC1,8.3,0,0,49.5,0,49.4,0,0,0,0,0,0,
CC(C)CC(NC(=O)C(CC(C)C)NC(=O)C(Cc1ccc(OCc2ccccc2)cc1)NC(=O)OC(C)(C)C)C(N)=O (stereo unspecified),0,0,0,0,0,0,-,-,-,-,-,-,
CC(C(=O)NC(=O)NCc1ccccc1)N1C(=O)c2ccccc2C1=O (stereo unspecified),-,-,0,0,-,-,0,0,0,0,0,0,
Cc1ccc(-n2c(SCC(=O)NCc3ccco3)nc3c([nH]c4ccccc43)c2=O)cc1,-4.2,-11,0,-3.0,0,6.5,0,0,0,0,0,0,
CN1CCN(C(=O)c2cnn3c(C(F)(F)F)cc(-c4cccs4)nc23)CC1,0,0,0,0,0,0,-,-,-,-,-,-,
